Results from PubChem BioAssay.
The source made the active and inactive calls.

Assays:
[1] = system: Plasmodium falciparum Sir2 (PF13_0152, Sir2A); test: Plasmodium falciparum Sir2A binding compounds – biochemical, small-molecule microarray, 635 nm fluorescence, primary screen (AID 1098); settings: fluorescence 635 nm, higher = more signal;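 further: score merges spot fluorescence intensity with its signal-to-noise ratio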
[2] = probe aDKK1 binding to arrayed compounds – biochemical, biotinylated probe, 635/667 nm fluorescence, primary screen (AID 1099); settings: small-molecule microarray, higher = more signal;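 further: score merges 667nm spot fluorescence with signal to noise across triplicate slides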
[3] = probe aCHRDL2 binding to arrayed compounds – biochemical, biotinylated probe, 635/667 nm fluorescence, primary screen (AID 1100); settings: small-molecule microarray, higher = more signal
[4] = change in splice reporter luminescence, either direction, cell-based, HEK293, spliceosome inhibition project, primary screen (AID 1101); settings: HEK293 splicing luciferase reporter, 24 h, higher = more signal, called active from +8 up or from −8 down;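 further: HEK293 cells carrying a splicing-competent luciferase reporter gene; test concentration not given here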
[5] = target: Fibroblast growth factor 10 (Homo sapiens) (UniProt O15520); test: compounds binding fibroblast growth factor 10 – biochemical, small-molecule microarray, 635 nm fluorescence, primary screen (AID 1102); settings: FGF10 binding, fluorescence 635 nm, higher = more signal
[6] = system: glycogen synthase kinase-3 (GSK3A per assay name; protocol says GSK3B); test: compounds binding glycogen synthase kinase-3 – biochemical, small-molecule microarray, 635 nm fluorescence, GSK3A, primary screen (AID 1103); settings: fluorescence 635 nm, higher = more signal; further: the record names both GSK3A and GSK3B
[7] = target: Epidermal growth factor receptor (Homo sapiens) (UniProt P00533); test: compounds binding epidermal growth factor receptor – biochemical, small-molecule microarray, 635 nm fluorescence, primary screen (AID 1104); settings: EGFR binding, higher = more signal;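 further: score merges 667 nm emission intensity with spot signal to noise over triplicate slides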
[8] = target: Follistatin-related protein 3 (Homo sapiens) (UniProt O95633); test: compounds binding follistatin-related protein 3 – biochemical, small-molecule microarray, 635 nm fluorescence, primary screen (AID 1105); settings: FSTL3 binding, higher = more signal;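 further: score merges emission near 667 nm and signal to noise per printed spot across three slides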
[9] = target: Dickkopf-related protein 1 (Homo sapiens) (UniProt O94907); test: small molecules binding DKK1 protein – biochemical, small-molecule microarray, 635 nm fluorescence scan, primary screen (AID 1106); settings: higher = more signal;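 further: score merges emission near 667 nm with signal to noise over three replicate slides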
[10] = system: Inhibin beta A chain (activin A); test: small molecules binding activin A – biochemical, small-molecule microarray, 635 nm fluorescence scan, primary screen (AID 1107); settings: INHBA, higher = more signal;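 further: mouse activin A protein probed at 4.33 µg/mL on printed slides; score merges bound-protein fluorescence near 667 nm with spot signal-to-noise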
[11] = system: Human papillomavirus type 1a protein E7 (residues 44-93); test: small molecules binding HPV E7 44-93 – biochemical, small-molecule microarray, residues 44-93, 635 nm fluorescence, primary screen (AID 1108); settings: fluorescence 635 nm, higher = more signal;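 further: E7 fragment applied at 1 µg/mL in TBST for 1 h at 4 C; score combines spot fluorescence with its signal to noise ratio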
[12] = hepatitis C replication reporter changes, two-sided – Huh7 cells, luciferase reporter, HCV replication inhibitor project, primary screen (AID 1109); settings: Huh7 HCV replicon luciferase reporter, 48 h; higher = more signal;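 further: huh7 hepatoma cells harbouring a luciferase neomycin HCV replicon reporter; luciferase luminescence as measure of HCV replicon replication; test concentration not given here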
[13] = target: Left-right determination factor 2 (Homo sapiens) (UniProt O00292); test: small molecules binding LEFTY2 protein – biochemical, small-molecule microarray, 635 nm fluorescence scan, primary screen (AID 1110); settings: higher = more signal
[14] = target: Calmodulin-1 (Homo sapiens) (UniProt P0DP23); test: small molecules binding calmodulin-1 with EGTA – biochemical, small-molecule microarray, Cy5-labelled CALM1, profiling panel (AID 1111); settings: Cy5-CALM1 binding fluorescence, higher = more signal;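 further: labelled calmodulin applied in Tris saline Tween buffer holding calcium plus EGTA and DTT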
[15] = target: Calmodulin-1 (Homo sapiens) (UniProt P0DP23); test: small molecules binding Ca-loaded calmodulin-1 – biochemical, small-molecule microarray, Cy5-labelled CALM1, plus calcium, artefact control for SMM control-protein annotation, profiling panel (AID 1112); settings: Cy5-CALM1 binding fluorescence, higher = more signal;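 further: score merges spot fluorescence with signal to noise from triplicate slides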
[16] = probe aWnt5a binding to arrayed compounds – biochemical, biotinylated probe, 635/667 nm fluorescence, primary screen (AID 1113); settings: small-molecule microarray, higher = more signal;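 further: score merges 667 nm fluorescence intensity with signal-to-noise per printed feature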
[17] = probe aShh binding to arrayed compounds – biochemical, biotinylated probe, 635/667 nm fluorescence, primary screen (AID 1114); settings: small-molecule microarray, higher = more signal;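 further: probe is biotin-labelled aShh protein from a stem cell growth factor screen; measures binding of labelled protein to compounds printed on the slide; score merges feature fluorescence at 667 nm with signal-to-noise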
[18] = probe aNog binding to arrayed compounds – biochemical, biotinylated probe, 635/667 nm fluorescence, primary screen (AID 1115); settings: small-molecule microarray, higher = more signal;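 further: probe is biotinylated aNog protein used at 0.15 µg/mL for 1 h at 4 C; z-score combines 667 nm fluorescence of each spot with its signal to noise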
[19] = target: Torsin-1A-interacting protein 1 (Homo sapiens) (UniProt Q5JTV8); test: compound microarray binding of lysate hLAP1 – cell lysate, small-molecule microarray, COS7 lysate, 635/667 nm fluorescence, primary screen (AID 1116); settings: 635 nm fluorescence, higher = more signal
[20] = target: Alpha-bungarotoxin (Bungarus multicinctus) (UniProt P60615); test: compounds binding labelled alpha-BTX control protein – biochemical, small-molecule microarray, Alexa647 label, 635/667 nm fluorescence, artefact control for SMM control protein annotation, profiling panel (AID 1117); settings: alpha-BTX-A647 binding fluorescence, higher = more signal
Sequence of Alpha-bungarotoxin (Bungarus multicinctus) (P60615 whole entry, looked up): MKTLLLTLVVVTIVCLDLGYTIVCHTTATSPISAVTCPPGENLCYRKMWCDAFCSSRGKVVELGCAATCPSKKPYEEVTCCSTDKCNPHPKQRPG

Sequence of Epidermal growth factor receptor (Homo sapiens) (P00533 whole entry, looked up): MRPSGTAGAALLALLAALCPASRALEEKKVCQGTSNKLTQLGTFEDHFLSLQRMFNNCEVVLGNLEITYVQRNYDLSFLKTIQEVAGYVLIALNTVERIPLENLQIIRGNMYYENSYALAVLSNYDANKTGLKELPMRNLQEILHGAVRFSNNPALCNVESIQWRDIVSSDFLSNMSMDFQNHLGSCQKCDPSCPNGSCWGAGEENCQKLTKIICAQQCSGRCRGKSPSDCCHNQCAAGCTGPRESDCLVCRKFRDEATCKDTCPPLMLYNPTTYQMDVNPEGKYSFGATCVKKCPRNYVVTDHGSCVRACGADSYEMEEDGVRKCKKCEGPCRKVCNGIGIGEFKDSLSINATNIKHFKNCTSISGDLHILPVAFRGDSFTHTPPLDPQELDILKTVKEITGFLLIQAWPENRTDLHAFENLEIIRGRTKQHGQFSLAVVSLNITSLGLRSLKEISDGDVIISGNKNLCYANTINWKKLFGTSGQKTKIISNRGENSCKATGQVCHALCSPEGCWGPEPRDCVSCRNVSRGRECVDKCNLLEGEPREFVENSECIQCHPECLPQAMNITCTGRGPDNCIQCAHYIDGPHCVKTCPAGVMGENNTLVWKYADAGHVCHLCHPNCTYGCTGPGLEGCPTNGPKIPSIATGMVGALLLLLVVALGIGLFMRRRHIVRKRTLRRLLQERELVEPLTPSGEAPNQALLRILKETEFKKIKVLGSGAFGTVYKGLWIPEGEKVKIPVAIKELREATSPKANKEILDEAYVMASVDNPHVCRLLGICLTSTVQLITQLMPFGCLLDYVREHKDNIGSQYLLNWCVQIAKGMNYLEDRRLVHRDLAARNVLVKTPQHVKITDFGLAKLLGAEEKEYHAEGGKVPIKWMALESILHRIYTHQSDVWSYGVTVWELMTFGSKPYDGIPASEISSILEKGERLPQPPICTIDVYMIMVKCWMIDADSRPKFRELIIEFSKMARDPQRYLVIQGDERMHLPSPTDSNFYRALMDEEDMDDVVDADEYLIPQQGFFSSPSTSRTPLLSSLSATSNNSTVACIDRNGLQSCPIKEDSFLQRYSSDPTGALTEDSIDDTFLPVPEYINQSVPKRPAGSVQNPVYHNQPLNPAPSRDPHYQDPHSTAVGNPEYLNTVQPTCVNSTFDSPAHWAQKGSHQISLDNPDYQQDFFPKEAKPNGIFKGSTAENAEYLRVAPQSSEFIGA
Sequence of Fibroblast growth factor 10 (Homo sapiens) (O15520 whole entry, looked up): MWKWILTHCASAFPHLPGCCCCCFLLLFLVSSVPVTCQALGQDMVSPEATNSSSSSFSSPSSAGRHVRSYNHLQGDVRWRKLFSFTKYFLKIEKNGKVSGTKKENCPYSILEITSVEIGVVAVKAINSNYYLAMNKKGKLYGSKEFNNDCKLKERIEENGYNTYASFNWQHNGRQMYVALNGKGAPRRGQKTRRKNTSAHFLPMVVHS
Sequence of Torsin-1A-interacting protein 1 (Homo sapiens) (Q5JTV8 whole entry, looked up): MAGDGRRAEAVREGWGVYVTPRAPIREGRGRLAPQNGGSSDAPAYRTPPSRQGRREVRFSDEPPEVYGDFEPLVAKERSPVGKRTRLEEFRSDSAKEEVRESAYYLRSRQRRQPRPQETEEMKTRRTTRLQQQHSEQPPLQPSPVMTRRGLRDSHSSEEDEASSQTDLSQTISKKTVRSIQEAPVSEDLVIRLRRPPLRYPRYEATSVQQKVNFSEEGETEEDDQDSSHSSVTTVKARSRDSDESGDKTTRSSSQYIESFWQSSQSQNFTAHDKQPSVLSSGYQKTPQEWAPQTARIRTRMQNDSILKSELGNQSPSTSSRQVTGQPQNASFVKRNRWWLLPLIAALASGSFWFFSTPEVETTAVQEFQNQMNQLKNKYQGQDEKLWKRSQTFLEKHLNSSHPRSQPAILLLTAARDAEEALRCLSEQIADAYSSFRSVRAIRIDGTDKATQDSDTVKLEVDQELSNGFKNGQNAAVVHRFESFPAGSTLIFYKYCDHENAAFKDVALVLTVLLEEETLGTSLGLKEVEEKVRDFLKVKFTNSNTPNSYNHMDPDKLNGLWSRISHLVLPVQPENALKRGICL
Sequence of Left-right determination factor 2 (Homo sapiens) (O00292 whole entry, looked up): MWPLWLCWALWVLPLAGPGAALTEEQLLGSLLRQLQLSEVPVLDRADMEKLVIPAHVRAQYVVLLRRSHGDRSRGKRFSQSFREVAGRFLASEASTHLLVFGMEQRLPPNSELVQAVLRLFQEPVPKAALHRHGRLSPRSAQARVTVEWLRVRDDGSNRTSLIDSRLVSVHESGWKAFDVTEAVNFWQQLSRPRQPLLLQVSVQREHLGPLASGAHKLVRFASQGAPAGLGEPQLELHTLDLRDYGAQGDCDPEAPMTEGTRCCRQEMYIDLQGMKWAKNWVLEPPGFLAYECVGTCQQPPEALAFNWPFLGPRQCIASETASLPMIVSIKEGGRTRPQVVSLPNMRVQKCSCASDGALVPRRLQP
Sequence of Dickkopf-related protein 1 (Homo sapiens) (O94907 whole entry, looked up): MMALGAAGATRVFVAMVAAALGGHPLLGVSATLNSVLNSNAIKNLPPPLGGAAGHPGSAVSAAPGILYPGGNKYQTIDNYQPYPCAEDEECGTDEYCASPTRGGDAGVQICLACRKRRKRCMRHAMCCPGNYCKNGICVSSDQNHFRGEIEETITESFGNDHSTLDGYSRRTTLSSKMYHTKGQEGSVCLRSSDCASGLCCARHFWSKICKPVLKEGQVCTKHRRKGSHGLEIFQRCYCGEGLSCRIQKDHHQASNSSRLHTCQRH
Sequence of Follistatin-related protein 3 (Homo sapiens) (O95633 whole entry, looked up): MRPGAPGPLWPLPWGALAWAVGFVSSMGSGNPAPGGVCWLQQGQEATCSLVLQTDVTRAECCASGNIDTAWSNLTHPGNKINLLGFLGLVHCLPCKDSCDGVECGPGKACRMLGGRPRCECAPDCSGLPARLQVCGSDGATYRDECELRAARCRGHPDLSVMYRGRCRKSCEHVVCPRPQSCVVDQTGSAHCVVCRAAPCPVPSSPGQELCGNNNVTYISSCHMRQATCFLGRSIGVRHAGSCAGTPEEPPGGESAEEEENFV

| SMILES | composite z-score [1] | composite z-score [2] | composite z-score [3] | z-score [4] | composite z-score [5] | composite z-score [6] | composite z-score [7] | composite z-score [8] | composite z-score [9] | composite z-score [10] | composite z-score [11] | z-score [12] | composite z-score [13] | composite z-score [14] | composite z-score [15] | composite z-score [16] | composite z-score [17] | composite z-score [18] | composite z-score [19] | composite z-score [20] |
| --- | --- | --- | --- | --- | --- | --- | --- | --- | --- | --- | --- | --- | --- | --- | --- | --- | --- | --- | --- | --- |
| C=C(/C(=C/C[C@H](OC(C)=O)c1ccc(OCCO)cc1)c1cnc2ccccc2c1)C(C)C | 0.659 | -0.523 | -0.611 | -0.494 (inactive) | 1.49 | 0.939 | 0.333 | 1.48 | 0.658 | 1.64 | 1.41 | -1.38 | 1.06 | 0.295 | -0.184 | 0.117 | -0.0917 | -0.243 | 0.782 | 0.911 |
| CO[C@@H]1COC(=O)CCC[C@@H](C)[C@H](OC)COC(=O)CCC[C@H]1C | 0.691 | -0.224 | -0.755 | 0.349 (inactive) | 0.0939 | 0.534 | 0.379 | 0.715 | 0.731 | -0.0672 | -0.341 | -1.38 | 0.862 | -0.454 | -0.966 | -0.0445 | -0.206 | -0.303 | 0.665 | -0.12 |
| COC(=O)CC=C[C@H](C)[C@H](CO)NS(=O)(=O)c1ccc(C)cc1 | 0.227 | -0.397 | -0.707 | 0.636 (inactive) | 0.62 | 0.252 | 0.573 | 0.48 | 0.987 | -0.273 | 0.144 | -0.763 | 0.703 | -0.756 | -0.624 | -0.124 | -0.117 | -0.0094 | 0.729 | 0.219 |
| O=C1c2ccccc2[C@@]2(Cc3ccccc3N(C3CC3)C2=O)[C@H](c2ccc(CO)cc2)N1Cc1ccccc1C(F)(F)F | -0.0922 | 0.261 | 0.281 | -0.628 (inactive) | -0.837 | -0.433 | -0.942 | -0.672 | -1.2 | 0.394 | 0.223 | -2.39 | -1.18 | -0.48 | -0.382 | -0.154 | 0.0545 | -0.23 | 0.188 | -1.37 |
| Cc1ccc(S(=O)(=O)N[C@@H]2COC(=O)[C@H](C)COC(=O)CC=C[C@H]2C)cc1 | -0.0259 | -0.291 | -0.589 | 0.159 (inactive) | 0.66 | 0.771 | 0.751 | 1.41 | 1.8 | 1.16 | -0.45 | 0.668 | 0.602 | -0.163 | -0.964 | -0.13 | -0.117 | -0.425 | 0.438 | 0.0762 |
| CCOC(=O)[C@H](Cc1ccccc1)NC(=O)CCC1CC(OC(=O)NCc2ccc3c(c2)OCO3)CC2(CCCC(COC(=O)NCC(c3ccccc3)c3ccccc3)O2)O1 (stereo not given in full) | 1.06 | -0.0362 | -0.481 | -1.45 (inactive) | 0.525 | 1.23 | 0.251 | 0.929 | 0.377 | -0.0374 | 1.39 | 0.529 | 0.45 | -0.198 | -0.0205 | -0.175 | 0.0723 | -0.233 | 0.313 | 0.363 |
| COc1cccc([C@@H]2Oc3ccc(Br)cc3C(=O)[C@H]2O)c1 | 0.237 | -0.257 | -0.423 | -1.7 (inactive) | 1.19 | 0.101 | 0.312 | 0.892 | 0.221 | 0.287 | 0.0288 | 3.55 | 0.171 | 0.042 | -0.246 | -0.124 | -0.243 | -0.257 | 0.43 | 0.599 |
| COC(=O)[C@H]1COC(c2ccc(OCCCO)cc2)=N1 | 1.16 | 0.378 | 1.07 | -0.19 (inactive) | -0.13 | -0.882 | -0.2 | -0.576 | -0.59 | 1.04 | -1.8 | 0.592 | -0.365 | -0.545 | 0.662 | 0.0108 | -0.276 | 0.221 | 1.94 | -0.373 |
| CCOC(=O)CCN1C(=O)[C@H]2[C@H]3[C@H](O)[C@H](O)CC(=NNC(=O)OCc4ccc(OC)cc4)[C@@H]3CC[C@H]2C1=O | 0.0745 | -0.0545 | -0.476 | 0.454 (inactive) | 0.567 | 0.754 | 0.593 | 1.32 | 0.819 | 0.334 | -0.75 | -0.552 | 0.554 | 0.715 | -0.0636 | -0.124 | -0.323 | -0.118 | 0.94 | 1.21 |
| CCCCCN1CC=CC23O[C@@H]4C=CCOC(=O)[C@@H]4[C@H]2C(=O)N(CCCCCCO)[C@@H]3C1=O (stereo not given in full) | 1.93 | -0.0936 | 0.734 | -0.0127 (inactive) | -0.655 | -1.08 | -1.31 | -1.81 | -1.54 | -0.395 | -0.276 | 0.417 | -2 | -0.284 | 0.168 | -0.0417 | 0.0796 | 0.293 | 1.9 | -0.729 |
| CC(=O)OC[C@H]1O[C@H](C#CCCCc2ccccc2)C=C[C@@H]1OC(C)=O | 0.829 | -0.194 | -0.33 | 0.492 (inactive) | 0.687 | -0.0427 | 0.0559 | 0.556 | 0.3 | 1.03 | 0.108 | -2.99 | 0.615 | -0.826 | -0.794 | -0.118 | -0.0474 | -0.493 | 0.298 | 0.155 |
| CC(C)(C)OC(=O)CC[C@]1(C(N)=O)COC(c2ccc(OCCCO)cc2)=N1 | 0.755 | 1.59 | 1.38 | -0.337 (inactive) | 1.34 | 0.977 | -0.395 | 0.278 | -0.385 | 0.976 | 0.0119 | -0.518 | -0.471 | 2.68 | 1.42 | 0.131 | 0.591 | 1.7 | 2.08 | 1.64 |
